Results on 34 compounds are retold here after ChEMBL document CHEMBL1961873, “Compounds: GSK PKIS; Assays: Nanosyn kinase panel” (2012).

Chain of Insulin receptor-related protein (Homo sapiens) (P14616 27-742 limits assumed): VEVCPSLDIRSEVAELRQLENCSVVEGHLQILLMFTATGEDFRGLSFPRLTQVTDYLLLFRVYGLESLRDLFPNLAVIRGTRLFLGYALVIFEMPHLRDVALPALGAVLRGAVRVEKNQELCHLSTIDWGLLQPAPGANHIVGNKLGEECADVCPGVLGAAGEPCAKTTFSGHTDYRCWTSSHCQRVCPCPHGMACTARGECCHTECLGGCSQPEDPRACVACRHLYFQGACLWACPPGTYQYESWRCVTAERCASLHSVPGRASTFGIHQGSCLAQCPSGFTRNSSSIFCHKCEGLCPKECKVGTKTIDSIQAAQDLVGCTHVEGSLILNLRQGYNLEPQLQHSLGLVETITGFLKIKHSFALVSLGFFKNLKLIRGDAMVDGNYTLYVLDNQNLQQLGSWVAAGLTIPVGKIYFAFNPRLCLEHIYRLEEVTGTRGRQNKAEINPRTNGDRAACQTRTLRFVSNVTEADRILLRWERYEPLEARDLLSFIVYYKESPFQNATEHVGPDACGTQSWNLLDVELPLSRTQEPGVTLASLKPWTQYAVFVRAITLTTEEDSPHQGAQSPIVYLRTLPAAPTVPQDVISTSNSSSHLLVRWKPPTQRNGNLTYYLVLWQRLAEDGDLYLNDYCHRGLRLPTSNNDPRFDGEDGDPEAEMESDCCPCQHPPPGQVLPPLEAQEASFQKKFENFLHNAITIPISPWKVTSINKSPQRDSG
Chain of Insulin receptor-related protein (Homo sapiens) (P14616 747-1297 limits assumed): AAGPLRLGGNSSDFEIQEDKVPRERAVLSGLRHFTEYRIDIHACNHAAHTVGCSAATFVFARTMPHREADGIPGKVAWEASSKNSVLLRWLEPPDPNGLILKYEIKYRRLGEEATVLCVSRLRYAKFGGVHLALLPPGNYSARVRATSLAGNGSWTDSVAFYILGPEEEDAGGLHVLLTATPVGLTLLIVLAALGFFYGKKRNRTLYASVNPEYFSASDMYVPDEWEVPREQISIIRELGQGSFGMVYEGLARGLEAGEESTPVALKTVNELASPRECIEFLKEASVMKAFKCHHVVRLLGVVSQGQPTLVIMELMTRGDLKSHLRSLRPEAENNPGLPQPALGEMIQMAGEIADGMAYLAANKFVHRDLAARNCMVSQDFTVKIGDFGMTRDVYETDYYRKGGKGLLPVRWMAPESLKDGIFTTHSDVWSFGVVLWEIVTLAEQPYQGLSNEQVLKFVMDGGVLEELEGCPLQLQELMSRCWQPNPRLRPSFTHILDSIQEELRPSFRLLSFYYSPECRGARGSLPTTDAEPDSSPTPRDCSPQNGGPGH

The first assay has as its target Insulin receptor-related protein (Homo sapiens) (UniProt P14616). The following applies: at 1 µM.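 Note: each reported figure is the mean of the IRR inhibition readings.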
With `COc1cc2ncn(-c3cc(OCc4cccs4)c(C(N)=O)s3)c2cc1OC`, the inhibition is 1.63%.
The same measure, in the same setting: then `COc1cc(C)c(N(C)C(=O)CN(C)C)cc1Nc1nc(Nc2cccc(F)c2C(N)=O)c2cc[nH]c2n1`, with 17.1%; and `CN(C)CCCNc1nccc(-c2c(-c3ccc(F)cc3)nn3cc(C(F)(F)F)ccc23)n1`, with 0.73%.
Take `COc1cccc(/C=N/Nc2ncnc3c2cnn3-c2cccc(OC)c2)c1`: the inhibition came to 1.31%.
Same read-out and setting: then `CCC(=O)Nc1ccc(C)c(-c2ccc(C(=O)NCC3CC3)cc2)c1`, with 1.59%; and `CCS(=O)(=O)c1ccc(OC)c(Nc2ncc(-c3cccc(-c4ccccc4F)c3)o2)c1`, with -0.35%; and `C#Cc1cccc(Nc2ncnc3ccc(OCCCCNCCS(C)(=O)=O)cc23)c1`, with 2.49%.
Still for that read-out and setting: the same measure for `CS(=O)(=O)CCNCc1ccc(-c2ccc3ncnc(Nc4ccc(OCc5ccccc5)c(Br)c4)c3c2)o1`: 2.95%; for `COc1cc2ncn(-c3cc(OCCc4ccccc4)c(C(N)=O)s3)c2cc1OC`: 2.64%; for `NS(=O)(=O)c1ccc(N/N=C2\C(=O)Nc3ccc(-c4cnco4)cc32)cc1`: 0.6%.
Consider `Cc1ccc(C(=O)NC2CCC2)cc1-c1ccc(C(=O)NCC2CC2)cc1`, for which the inhibition turned out to be 1.77%.
As to `COc1ccc2cc(-c3c(-c4ccncc4)nc(-c4ccc([S+](C)[O-])cc4C)n3C)ccc2c1` (stereo not drawn), the inhibition stood at 1.18%.
On the same count and under the same terms, the same measure for `COc1cc(N2CCN(C(C)C)CC2)ccc1Nc1nc(Nc2ccc(F)cc2C(=O)NC[C@@H](O)CO)c2cc[nH]c2n1`: 78%.
Same read-out and setting: then `COc1ccc2ncn(-c3cc(O[C@H](C)c4ccccc4Cl)c(C(N)=O)s3)c2c1`, with 3.51%.
The same measure, in the same setting: the same measure for `Fc1ccc(-c2nc3n(c2-c2ccncc2)CCS3)cc1`: 1.09%.
With `CN1CCN(CCCNc2nc3ccc(Oc4ccc(NC(=O)Nc5cc(C(F)(F)F)ccc5F)cc4)cc3[nH]2)CC1`, the inhibition is 0.55%.
Still for that read-out and setting: the same measure for `Fc1ccc(-c2c(-c3ccncc3)nc3n2CCS3)cc1`: 0.48%; for `NCc1ccc(-n2c(-c3nonc3N)nc3cnccc32)cc1`: 2.5%.
Same read-out and setting: then `CCS(=O)(=O)c1ccc(OC)c(Nc2ncc(-c3ccccc3Cl)o2)c1`, with 3.78%; and `Fc1ccc(-c2ncn(C3CCNCC3)c2-c2ccnc(Oc3ccc(F)c(F)c3)n2)cc1`, with 2.75%; and `Fc1ccc(-c2ncn(C3CCNCC3)c2-c2ccnc(Oc3ccc(Oc4ccccc4)cc3)n2)cc1`, with 3.32%.
On the same count and under the same terms, then `C[C@@H](Oc1cc(-n2cnc3ccc(OC4CCN(C)CC4)cc32)sc1C(N)=O)c1ccccc1Cl`, with 3.03%; and `c1ccc(-c2n[nH]cc2-c2ccnc(-c3ccc(OCCN4CCOCC4)cc3)c2)nc1`, with -0.34%.
On to `c1ccc(Oc2ccc(Nc3ncc(-c4ccccc4)o3)cc2)cc1`, for which the inhibition was found to be 1.99%.
Same read-out and setting: the same measure for `COc1cccc(-n2cnc3c(N/N=C/c4ccncc4)ncnc32)c1`: 0.57%.
In the case of `C[C@@H](Oc1cc(-n2cnc3ccc(OCC4CCN(C)CC4)cc32)sc1C(N)=O)c1ccccc1Cl`, the inhibition turned out to be 3.31%.
Same read-out and setting: the same measure for `CCN(CC)Cc1ccc(Nc2nccc(-c3cnn4ncccc34)n2)cc1`: 7.36%; for `Cc1nnc(-c2ccc(C)c(-c3ccc(C(=O)NCc4ccc(Cl)cc4)cc3)c2)o1`: 1.98%; for `O=C(Nc1n[nH]c2cc(-c3ccccc3)ccc12)C1CC1`: 0.58%.
Still for that read-out and setting: the same measure for `COc1cc(Nc2ncc3c(C)nc(-c4cccc(Oc5ccccc5)c4)n3n2)cc(OC)c1OC`: 3.66%.
For `Clc1ccc(CNc2nccc(-c3cnn4ncccc34)n2)cc1`, the inhibition was found to be 2.19%.
For `CN(C)c1ccc2c(c1)/C(=C/Nc1ccc(S(N)(=O)=O)cc1)C(=O)N2`, the inhibition came out at 3.14%.
The same measure, in the same setting: then `CNC(=O)c1cncc(/C=C/c2c(C)cccc2C)c1`, with 1.08%.
Same read-out and setting: then `COc1cc(Nc2ncc3c(C)nc(-c4cccc(C(F)(F)F)c4)n3n2)cc(OC)c1OC`, with 3.39%.

The target of a further assay is T1, Tyrosine-protein kinase ITK/TSK (Homo sapiens) (UniProt Q08881).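 Note: mean percent inhibition of ITK from the GSK PKIS screen.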
T1 sequence (whole entry): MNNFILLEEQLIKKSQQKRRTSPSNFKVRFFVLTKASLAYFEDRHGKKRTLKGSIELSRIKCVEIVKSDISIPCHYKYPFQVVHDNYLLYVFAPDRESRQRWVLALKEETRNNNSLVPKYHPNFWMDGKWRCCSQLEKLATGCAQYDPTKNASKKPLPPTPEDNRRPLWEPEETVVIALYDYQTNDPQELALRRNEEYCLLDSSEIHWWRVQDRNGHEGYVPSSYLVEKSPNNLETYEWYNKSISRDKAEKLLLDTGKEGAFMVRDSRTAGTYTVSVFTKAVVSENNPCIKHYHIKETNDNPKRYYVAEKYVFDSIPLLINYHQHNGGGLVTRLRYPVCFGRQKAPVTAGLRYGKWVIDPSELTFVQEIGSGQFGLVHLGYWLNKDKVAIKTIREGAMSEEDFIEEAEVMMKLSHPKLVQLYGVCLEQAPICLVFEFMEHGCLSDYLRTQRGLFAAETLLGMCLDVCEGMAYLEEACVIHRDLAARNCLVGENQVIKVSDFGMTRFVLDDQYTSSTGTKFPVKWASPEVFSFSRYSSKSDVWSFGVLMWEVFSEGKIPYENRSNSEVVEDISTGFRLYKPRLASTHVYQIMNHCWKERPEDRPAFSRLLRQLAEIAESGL
The following applies: at 0.1 µM.
For `COc1cc2ncn(-c3cc(OCc4cccs4)c(C(N)=O)s3)c2cc1OC`, the inhibition was -1%.
Still for that read-out and setting: the same measure for `COc1cc(C)c(N(C)C(=O)CN(C)C)cc1Nc1nc(Nc2cccc(F)c2C(N)=O)c2cc[nH]c2n1`: -2.44%; for `CN(C)CCCNc1nccc(-c2c(-c3ccc(F)cc3)nn3cc(C(F)(F)F)ccc23)n1`: -2.44%.
As to `COc1cccc(/C=N/Nc2ncnc3c2cnn3-c2cccc(OC)c2)c1`, the inhibition came out at 0.35%.
In the case of `CCC(=O)Nc1ccc(C)c(-c2ccc(C(=O)NCC3CC3)cc2)c1`, the inhibition was -0.06%.
On the same count and under the same terms, the same measure for `CCS(=O)(=O)c1ccc(OC)c(Nc2ncc(-c3cccc(-c4ccccc4F)c3)o2)c1`: 0.42%.
On the same count and under the same terms, the same measure for `C#Cc1cccc(Nc2ncnc3ccc(OCCCCNCCS(C)(=O)=O)cc23)c1`: -1.95%; for `CS(=O)(=O)CCNCc1ccc(-c2ccc3ncnc(Nc4ccc(OCc5ccccc5)c(Br)c4)c3c2)o1`: -4.12%; for `COc1cc2ncn(-c3cc(OCCc4ccccc4)c(C(N)=O)s3)c2cc1OC`: 1.33%.
The same measure, in the same setting: then `NS(=O)(=O)c1ccc(N/N=C2\C(=O)Nc3ccc(-c4cnco4)cc32)cc1`, with -3.91%; and `Cc1ccc(C(=O)NC2CCC2)cc1-c1ccc(C(=O)NCC2CC2)cc1`, with 2.02%; and `COc1ccc2cc(-c3c(-c4ccncc4)nc(-c4ccc([S+](C)[O-])cc4C)n3C)ccc2c1` (stereo not drawn), with 0.02%.
For the compound `COc1cc(N2CCN(C(C)C)CC2)ccc1Nc1nc(Nc2ccc(F)cc2C(=O)NC[C@@H](O)CO)c2cc[nH]c2n1`, the inhibition is -1.99%.
As for `COc1ccc2ncn(-c3cc(O[C@H](C)c4ccccc4Cl)c(C(N)=O)s3)c2c1`, the inhibition was -4.15%.
With `Fc1ccc(-c2nc3n(c2-c2ccncc2)CCS3)cc1`, the inhibition is -1.96%.
The same measure, in the same setting: the same measure for `CN1CCN(CCCNc2nc3ccc(Oc4ccc(NC(=O)Nc5cc(C(F)(F)F)ccc5F)cc4)cc3[nH]2)CC1`: -2.06%.
Same read-out and setting: then `Fc1ccc(-c2c(-c3ccncc3)nc3n2CCS3)cc1`, with -2.9%; and `NCc1ccc(-n2c(-c3nonc3N)nc3cnccc32)cc1`, with 1.67%.
The same measure, in the same setting: the same measure for `CCS(=O)(=O)c1ccc(OC)c(Nc2ncc(-c3ccccc3Cl)o2)c1`: 0.29%.
In the case of `Fc1ccc(-c2ncn(C3CCNCC3)c2-c2ccnc(Oc3ccc(F)c(F)c3)n2)cc1`, the inhibition was -3.95%.
On the same count and under the same terms, then `Fc1ccc(-c2ncn(C3CCNCC3)c2-c2ccnc(Oc3ccc(Oc4ccccc4)cc3)n2)cc1`, with 3.37%; and `C[C@@H](Oc1cc(-n2cnc3ccc(OC4CCN(C)CC4)cc32)sc1C(N)=O)c1ccccc1Cl`, with -2.4%; and `c1ccc(-c2n[nH]cc2-c2ccnc(-c3ccc(OCCN4CCOCC4)cc3)c2)nc1`, with 5.52%.
Still for that read-out and setting: then `c1ccc(Oc2ccc(Nc3ncc(-c4ccccc4)o3)cc2)cc1`, with 0.89%.
Take `COc1cccc(-n2cnc3c(N/N=C/c4ccncc4)ncnc32)c1`: the inhibition was -2.76%.
Consider `C[C@@H](Oc1cc(-n2cnc3ccc(OCC4CCN(C)CC4)cc32)sc1C(N)=O)c1ccccc1Cl`, for which the inhibition worked out at 2.76%.
For the compound `CCN(CC)Cc1ccc(Nc2nccc(-c3cnn4ncccc34)n2)cc1`, the inhibition was -3.08%.
On the same count and under the same terms, then `Cc1nnc(-c2ccc(C)c(-c3ccc(C(=O)NCc4ccc(Cl)cc4)cc3)c2)o1`, with -2.09%; and `O=C(Nc1n[nH]c2cc(-c3ccccc3)ccc12)C1CC1`, with 1.56%.
The same measure, in the same setting: the same measure for `COc1cc(Nc2ncc3c(C)nc(-c4cccc(Oc5ccccc5)c4)n3n2)cc(OC)c1OC`: 0.96%; for `Clc1ccc(CNc2nccc(-c3cnn4ncccc34)n2)cc1`: 0%.
For `CN(C)c1ccc2c(c1)/C(=C/Nc1ccc(S(N)(=O)=O)cc1)C(=O)N2`, the inhibition came out at 1.03%.
Still for that read-out and setting: then `CNC(=O)c1cncc(/C=C/c2c(C)cccc2C)c1`, with -3.14%; and `COc1cc(Nc2ncc3c(C)nc(-c4cccc(C(F)(F)F)c4)n3n2)cc(OC)c1OC`, with 2.02%.

Broadly, the inhibition is the relative decrease from the control value, in per cent.
